From PubChem BioAssay (NCI) come the findings set out here.

Compounds without any hit were thinned out: in the full panel of roughly 83,000, 20% have a hit.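 Cell lines were cultured in 96-well plates, exposed to a single compound concentration, and assessed for percent growth 48 hours later.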 A number with no mark means an inactive call. Active and inactive are the calls of the source. The calls were made as follows: active = growth percent below 10; inactive = the rest.

Among the test systems are NCI-H23 lung; NCI-H226 lung; NCI-H322M lung; HOP-62 NSCLC; NCI-H460 lung; HOP-92 NSCLC; NCI-H522 lung; A549/ATCC NSCLC; 786-0 renal; COLO 205 colon.
What all share (assay): NCI-60 one-dose screen, 48 h (100 = growth as untreated, 0 = no growth, -100 = all killed)
Common to all, as to settings: 10 µM unless noted

Take `C=C(C)[C@@H]1CC[C@]2(CO)CC[C@]3(C)[C@H](CC[C@@H]4[C@@]5(C)CC[C@H](NCO)C(C)(C)[C@@H]5CC[C@]43C)[C@@H]12`: the growth was -20.9% (active) with NCI-H23 lung; 72.5% in the test with NCI-H226 lung; -83.7% (active) with NCI-H322M lung; -61.9% (active) in the test with HOP-62 NSCLC; -86.1% (active) with NCI-H460 lung; 42.2% in the test on HOP-92 NSCLC. Further, the growth is -42.7% (active) with NCI-H522 lung, -45.7% (active) in the test with A549/ATCC NSCLC, -94% (active) in the test on 786-0 renal and -57.1% (active) in the test on COLO 205 colon.
Consider `C=C(C)[C@@H]1CC[C@]2(C(=O)N3CCOCC3)CC[C@]3(C)[C@H](CC[C@@H]4[C@@]5(C)C/C(=C/c6ccncc6)C(=O)C(C)(C)[C@@H]5CC[C@]43C)[C@@H]12`, for which the growth is 61.7% with NCI-H23 lung; 42.9% with NCI-H226 lung; 86.8% in the test on NCI-H322M lung; 80.8% in the test on HOP-62 NSCLC; 49.7% in the test on NCI-H460 lung; 39.5% in the test on HOP-92 NSCLC. The growth in the test with NCI-H522 lung was 50.3%; in the test on A549/ATCC NSCLC, 42.4%; in the test on 786-0 renal, 76.4%; with COLO 205 colon, 51.5%.
For `COc1cc2c(c(OC)c1OC)CCC(c1cccc(C(=O)Nc3cccc(Cl)c3)c1)O2` (stereo not given), the growth in the test with NCI-H23 lung was 85.8%; in the test with NCI-H226 lung, 65.6%; in the test on NCI-H322M lung, 51.7%; with HOP-62 NSCLC it was 79.6%; in the test on NCI-H460 lung, 85%; in the test on HOP-92 NSCLC it was 8.45% (active). For the same compound, the growth with NCI-H522 lung is 51.7%; in the test with A549/ATCC NSCLC, 61.6%; in the test with 786-0 renal, 79.8%; in the test on COLO 205 colon it was 76.7%.
With `COc1ccc(-c2noc(C(=O)O)c2-c2cc(OC)c(OC)c(OC)c2)cc1`, the growth is 39.9% in the test with NCI-H23 lung; 54.1% in the test on NCI-H226 lung; 48.9% in the test on NCI-H322M lung; 36.6% in the test on HOP-62 NSCLC; 14.8% in the test with NCI-H460 lung; 54.9% with HOP-92 NSCLC. Besides, the growth is 17.3% with NCI-H522 lung, 43.4% in the test on A549/ATCC NSCLC, 33.1% in the test on 786-0 renal and 6.75% (active) in the test on COLO 205 colon.
As to `CN1CCc2nc3sc(C(N)=O)c(N)c3c(-c3cccs3)c2C1`, the growth is 36.2% with NCI-H23 lung; 16.3% in the test on NCI-H226 lung; 40.7% with NCI-H322M lung; 23.3% in the test with HOP-62 NSCLC; 30.4% with NCI-H460 lung; -7.38% (active) in the test on HOP-92 NSCLC. For the same compound, the growth in the test on NCI-H522 lung was 38.9%; in the test on A549/ATCC NSCLC it was 24.1%; in the test with 786-0 renal, 9.22% (active); with COLO 205 colon it was 7.02% (active).
As for `COc1cc2c(c(OC)c1OC)CCC(c1cccc(NC(=O)c3ccc(Br)cc3)c1)O2` (stereo not given), the growth is 80.1% in the test with NCI-H23 lung; 72.4% in the test on NCI-H226 lung; 75.1% in the test with NCI-H322M lung; 87.2% in the test with HOP-62 NSCLC; 93.5% in the test on NCI-H460 lung; 58.5% in the test with HOP-92 NSCLC. Also, the growth was 74.6% in the test with NCI-H522 lung, 67.4% in the test with A549/ATCC NSCLC, 97.1% with 786-0 renal and 85.8% in the test on COLO 205 colon.
As for `CCOC(=O)c1cc(C(=O)c2cc(OC)c(OC)c(OC)c2)n2ncccc12`, the growth is 38% with NCI-H23 lung; 29.6% in the test with NCI-H226 lung; 48.1% in the test with NCI-H322M lung; 32.2% in the test on HOP-62 NSCLC; 10.3% with NCI-H460 lung; 73.6% with HOP-92 NSCLC. In addition, the growth was 34.8% with NCI-H522 lung, 24.1% in the test on A549/ATCC NSCLC, 26.5% with 786-0 renal and -24.7% (active) with COLO 205 colon.
Turning to `O=c1c2ccccc2n2cnc3ccc(Cl)c1c32`, the growth was 86.2% with NCI-H23 lung; 93.9% with NCI-H226 lung; 90.2% in the test with NCI-H322M lung; 93.1% in the test on HOP-62 NSCLC; 58.5% in the test with NCI-H460 lung; 102% in the test with HOP-92 NSCLC. The growth with NCI-H522 lung is 65.4%; in the test on A549/ATCC NSCLC, 67.8%; in the test on 786-0 renal, 73.3%; in the test on COLO 205 colon, 91.8%.
Regarding `CCSc1nc2scc(C)c2c(=O)[nH]1`, the growth in the test on NCI-H23 lung is 95.1%; in the test with NCI-H226 lung it was 99.2%; in the test on NCI-H322M lung, 104%; in the test with HOP-62 NSCLC, 106%; in the test with NCI-H460 lung, 102%; with HOP-92 NSCLC it was 101%. For the same compound, the growth with NCI-H522 lung was 94.6%; with A549/ATCC NSCLC it was 99.2%; with 786-0 renal, 94%; with COLO 205 colon, 111%.
Turning to `c1ccc(-c2oc(-c3ccccc3)c(CN3CCCCC3)c2CN2CCCCC2)cc1`, the growth was 26% in the test with NCI-H23 lung; 47.5% in the test with NCI-H226 lung; 52.9% in the test on NCI-H322M lung; 54.2% in the test on HOP-62 NSCLC; 24.8% in the test on NCI-H460 lung; 4.02% (active) in the test on HOP-92 NSCLC. Also, the growth was 2.64% (active) in the test with NCI-H522 lung, 56.2% in the test on A549/ATCC NSCLC, 38.7% in the test on 786-0 renal and 6.83% (active) in the test on COLO 205 colon.
On to `CCOC(=O)C1=C(C)NC(=O)NC1c1c(Cl)n(CCCl)c2ccccc12` (stereo not given), for which the growth in the test on NCI-H23 lung is 92.5%; in the test on NCI-H226 lung it was 92%; with NCI-H322M lung it was 92.6%; in the test with HOP-62 NSCLC it was 90.8%; with NCI-H460 lung, 98.9%; in the test with HOP-92 NSCLC it was 42.9%. The growth in the test on NCI-H522 lung was 90%; with A549/ATCC NSCLC it was 95.4%; in the test on 786-0 renal, 92.9%; in the test on COLO 205 colon, 117%.
In the case of `O=C(COc1ccc(-c2nc3cc(Cl)c(Cl)cc3[nH]2)cc1)N=Nc1c(O)[nH]c2ccc(Cl)cc12`, the growth with NCI-H23 lung was 70.1%; in the test on NCI-H226 lung, 80.8%; in the test with NCI-H322M lung, 94.9%; in the test with HOP-62 NSCLC it was 89.9%; in the test on NCI-H460 lung, 46.4%; in the test with HOP-92 NSCLC, 77.1%. Also, the growth is 97.9% in the test on NCI-H522 lung, 75.9% in the test on A549/ATCC NSCLC, 68.7% with 786-0 renal and 56.2% in the test on COLO 205 colon.
On to `CCOC(=O)[C@@H]1CSC(CC)=C(C(=O)O)N1`, for which the growth with NCI-H23 lung is 103%; in the test on NCI-H226 lung, 98.2%; in the test with NCI-H322M lung it was 92.7%; with HOP-62 NSCLC it was 89.2%; in the test on NCI-H460 lung it was 110%; in the test on HOP-92 NSCLC, -35.1% (active). The growth was 93.6% in the test on NCI-H522 lung, 90.7% in the test with A549/ATCC NSCLC, 92.2% with 786-0 renal and 100% with COLO 205 colon.
